# Screening results deposited in PubChem BioAssay by National Center for Advancing Translational Sciences (NCATS).
# Shown are actives, neighbours in structure and some others; about 9.4% of the full set was active somewhere.
# HttQ103 aggreg = reduces HttQ103-GFP aggregates in PC12 cells. 220,000 tested, 1.1% active. Potency, µM (highest dose often 46.1 µM), hits mostly inhibitors. AID 1688. PC12 HttQ103-GFP aggregates, Acumen cytometry, 40 h; also: nearly all actives have a fitted effect of over 60% in size
#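 Multiplexed with ATP-based cell death, this channel scores GFP aggregates in PC12 cells expressing inducible HTTex1-Q103-GFP. Induction used 100 nM tebufenozide; compounds were tested in concentration series.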
# ALDH1A1 block = inhibitors of human aldehyde dehydrogenase 1A1. 220,000 tested, 7.3% active. AID 1030. Potency, µM (highest dose often 75.3 µM), actives largely listed as inhibitors. P00352. Purified ALDH1A1, NADH fluorescence, propionaldehyde substrate; active = well fitted inhibition curve with a large enough effect, not every such curve was filed as active; inconclusive = small, poorly fitted or top-dose-only effect, or another doubt; inactive = no such curve, though single readings can be large or run the other way
# Target sequence (P00352 whole entry, looked up): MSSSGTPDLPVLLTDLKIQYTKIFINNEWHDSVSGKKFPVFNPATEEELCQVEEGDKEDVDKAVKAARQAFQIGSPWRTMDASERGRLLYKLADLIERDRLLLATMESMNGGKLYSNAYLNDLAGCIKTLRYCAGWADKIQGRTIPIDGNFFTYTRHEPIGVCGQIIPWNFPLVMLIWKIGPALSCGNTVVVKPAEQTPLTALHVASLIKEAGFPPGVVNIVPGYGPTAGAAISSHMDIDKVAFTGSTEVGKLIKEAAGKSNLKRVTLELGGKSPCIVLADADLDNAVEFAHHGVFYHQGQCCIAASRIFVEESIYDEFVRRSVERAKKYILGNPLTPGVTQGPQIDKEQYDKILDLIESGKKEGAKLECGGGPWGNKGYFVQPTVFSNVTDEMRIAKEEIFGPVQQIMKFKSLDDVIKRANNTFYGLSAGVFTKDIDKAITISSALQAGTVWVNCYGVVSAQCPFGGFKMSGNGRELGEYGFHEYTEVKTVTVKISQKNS
# HTT cytoprotect = protects HTT-Q103 PC12 cells, measured by ATP | PC12 HTT-Q103 induced, cytoprotection, ATP luminescence, 40 h | AID 1471 | Potency, µM (top dose mostly 56.4 µM), hits mostly activators | 230,000 tested, 0.14% active; also: nearly all actives have a fitted effect of over 45% in size
#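 Rat PC12, Q103 Htt exon1-GFP fusion, ecdysone promoter; tebufenozide inducer 100 nM final; compound titration; qHTS, 1500 cells/well; ATPlite luminescent read.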
# IMPase cell inh = IMPase inhibition in cells. P97697. CHO-M1 cells, IP1 accumulation, HTRF TR-FRET ratio. inhibition (IP1 accumulation), % at 46.1 µM. 120,000 tested, under 10 active. AID 901; active = well fitted curve in the direction sought with a large enough effect in the signal ratio, not every such curve was filed as active; inconclusive = small, poorly fitted or top-dose-only effect, or a change in a side signal; inactive = no such curve, though single readings can be large or run the other way; the % refers to the signal ratio;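 also: cells stimulated with carbachol in lithium chloride buffer; higher means more IMPase inhibition seen as more IP1 and lower FRET ratio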
# Target sequence (P97697 whole entry, looked up): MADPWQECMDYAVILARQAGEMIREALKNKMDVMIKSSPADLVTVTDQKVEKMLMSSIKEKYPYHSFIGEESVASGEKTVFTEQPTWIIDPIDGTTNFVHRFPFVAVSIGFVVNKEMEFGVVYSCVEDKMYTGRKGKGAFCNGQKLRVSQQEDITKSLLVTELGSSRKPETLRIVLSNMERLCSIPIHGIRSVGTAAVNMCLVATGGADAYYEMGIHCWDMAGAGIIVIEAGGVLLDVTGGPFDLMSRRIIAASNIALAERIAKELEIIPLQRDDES
#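 The IP-One HTRF competitive assay in carbachol-stimulated CHO-M1 cells quantifies cellular IP1. Compounds spanned up to 46 uM final, and activity is expressed as AC50 from concentration-response fits of the ratio and donor data.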
# HPGD inh = inhibitors of human 15-hydroxyprostaglandin dehydrogenase (HPGD). purified HPGD, NADH fluorescence kinetic, PGE2 substrate. 150,000 tested, 4.3% active. Potency, µM, hits mostly inhibitors. P15428; active = well fitted inhibition curve with a large enough effect, not every such curve was filed as active; inconclusive = small, poorly fitted or top-dose-only effect, or another doubt; inactive = no such curve, though single readings can be large or run the other way
#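 20 nM HPGD preincubated 15 min at room temperature with compound in 50 mM Tris-HCl pH 8, 0.01% Tween 20. Started with 1 mM NAD+ and 30 uM prostaglandin E2; NADH fluorescence (360/450 nm) read 5 times over 30-s intervals, last minus first.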
# IMPase Li inh = membrane-permeable IMPase blocker, potentiated with lithium; CHO-M1 cells, IP1 TR-FRET (IP-One), carbachol + lithium; Potency, µM (titrated, usually from 59.4 µM), hits mostly inhibitors; 210,000 tested, 0.35% active; AID 1457;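 also: IP1 builds up when IMPase is blocked and the TR-FRET signal falls; nearly all actives have a fitted effect of over 50% in size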
#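 Lithium-sensitised IP1 accumulation assay; M1-expressing CHO cells treated 30 min at 37C with compound. Competitive antibody detection by time-resolved FRET followed a 10 min room-temperature lysis step.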
# A number is an active result; n = inactive; u = inconclusive; x = no result shown; [ ] = another dose, or the depositor's remark. Unless noted, calls follow the shape of the dose curve; as a rule, active = well fitted curve in the direction sought with a large enough effect; inconclusive = small, poorly fitted or top-dose-only effect, or another doubt; inactive = no such curve, though single readings can be large; an effect the other way counts as inactive or inconclusive.
SMILES,HttQ103 aggreg,ALDH1A1 block,HTT cytoprotect,IMPase cell inh,HPGD inh,IMPase Li inh
CCOC(=O)/C(C#N)=C1\Nc2ccccc2N=C1N(CC(C)C)CC(C)C,u,u,n,n,u,n
Cc1ccc2[nH]c(O)c(N=O)c2c1,n[9.22 µM],31.6µM,n[10 µM],x,x,x
O=C(c1cc(C(F)(F)F)cc(C(F)(F)F)c1)N1CCC[C@@]2(CCN(Cc3nccs3)C2)C1,x,n,u,x,n,n
COC(=O)c1c(O)cc(=O)n2c1CCCCC2,n,1.78µM,n,x,x,n
Cc1ccc(C)c(Cn2c(=O)n(-c3ccc(CC(=O)NCc4ccco4)cc3)c(=O)c3sccc32)c1,n,n,n[10 µM],n,n,n
CN(Cc1ccc(-n2cccn2)cc1)C(=O)c1cnn2c1NC(c1ccco1)CC2C(F)(F)F (centres undefined),u,7.94µM,n[10 µM],n[1.84 µM],n,n
O=C(O)CN(CC(=O)O)c1ccccc1,x,n[13.5 µM],n[10 µM],x,n,n
CC(C)=C1C(=O)NN(c2ccc(F)c(Cl)c2)C1=O,n,n,n,n,8.9µM,n
COc1cc(C2CC(=O)Oc3ccc(O)cc32)cc(OC)c1OC (centres undefined),x,u,n,x,u,n
CC(=O)OCCSc1c(-c2ccccc2)c2cc(Cl)ccc2[nH]c1=O,n,14µM,n[10 µM],n,x,x
CCCc1cc(C(=O)OC)c(NC(=O)CCCC(=O)O)s1,n[9.22 µM],n,n,x,x,u
O=C(CSc1ncn[nH]1)c1ccc2c(c1)OCCO2,n,u,n,n,n,n
O=C(Nc1ccc(N2CCN(C(=O)c3ccccc3)CC2)cc1)c1ccc([N+](=O)[O-])o1,n[9.22 µM],11.2µM,n[10 µM],x,x,n
CCCCC/C=C\C[C@@H](O)/C=C/C=C\CCC(=O)O,x,n,n,x,n,n
Cn1ccs/c1=N\C(=O)Nc1ccccc1,n[9.22 µM],n,n[10 µM],x,x,n
CC(C)[C@@H](CC(=O)N[C@@H]1CCNC[C@H]1C(=O)N[C@H](CC(=O)N[C@@H](CCC(=O)O)CC(=O)O)Cc1c[nH]c2ccccc12)NC(=O)C[C@H](Cc1c[nH]c2ccccc12)NC(=O)[C@@H]1CNCC[C@H]1N,x,u,n,x,n,n
COc1ccc(OC)c(N=CC2=C(O)CC(C)(C)CC2=O)c1,n,12.6µM,n,n,n,n
Cc1ccc(OCC(=O)Nc2ccc3nn(-c4ccc(Cl)cc4)nc3c2)cc1,x,x,x,n,x,x
O=S(=O)(CCN(CCS(=O)(=O)C(F)(F)F)CC1CCCO1)C(F)(F)F (centres undefined),n,7.1µM,n,n,n,n
CSc1ccc(S(=O)(=O)NCCOc2ccccc2C)cc1,n,13µM,n,n,n,n
Cc1ccc(S(=O)(=O)C2(C(=O)Nc3nccs3)CC2)cc1,n,n,n,n,n,n
CCCN1C(=O)/C(=C/c2ccc(C)o2)NC1=S,n,7.1µM,n,x,x,n
CC(C)c1ccc(N(C(=O)c2csnn2)C(C(=O)NC(C)(C)C)c2cccnc2)cc1 (centres undefined),n,0.71µM,n,x,x,n
CCOC(=O)c1sc2ncn(/N=C/c3cccnc3)c(=O)c2c1C,n,0.071µM,n,n,n,n
CCN1C(=O)N/C(=C/c2ccc(C)o2)C1=O,u,15µM,n[10 µM],x,n,n
SMILES,HttQ103 aggreg,ALDH1A1 block,HTT cytoprotect,IMPase cell inh,HPGD inh,IMPase Li inh
Cc1ccc(/C=N/n2c(-c3ccncc3)n[nH]c2=S)cc1,n,u,n[10 µM],x,20µM,n
CCS(=O)(=O)N1Cc2ccccc2CC1C(=O)Nc1nnc(SCc2ccc(C#N)cc2)s1 (centres undefined),13µM,n,n[10 µM],x,n,n
Cc1ccc(-n2nnnc2SCC(=O)NC2CCCc3ccccc32)cc1 (centres undefined),n,7.9µM,n[10 µM],n,n,n
Cc1ccc(OCCn2cc(C(=O)C3CCCCC3)c3ccccc32)cc1,x,x,x,n,x,x
O=C(c1ccc([N+](=O)[O-])cc1[N+](=O)[O-])N1CCCC1,n[9.22 µM],n,n[10 µM],x,x,n
O=C(CN1CCN(C(=O)N2CCOCC2)CC1)Nc1ccc(Br)cc1,n,17.8µM,n,n,n,n
COc1ccc(CNC(=O)C2COc3ccccc3O2)c(OC)c1 (centres undefined),n,u,n,n,4.5µM,n
O=C(CN1CCC(Cc2ccccc2)CC1)Nc1ccc2c(c1)OCCO2,n[9.22 µM],28.2µM,n,n,n,n
CCN(CC)c1ccc(C=C2C(=O)OC(c3ccccc3)OC2=O)cc1 (centres undefined),n,0.28µM,n,x,x,n
COc1ccc(C(C)=O)cc1COc1ccc(F)cc1,n[9.22 µM],u,n,x,x,n
COCCCN1C(=O)C(O)=C(C(=O)c2ccco2)C1c1ccccc1 (centres undefined),n,28µM,n[10 µM],u,n,7.9µM
COc1ccc2cc3c(N)nn(C(=O)c4ccc(Cl)c([N+](=O)[O-])c4)c3nc2c1,2.8µM,n,n[10 µM],n,n,n
Nc1cccc(-c2nnc3n2CCCCC3)c1,n,n,n,x,x,n
CN(C)C(=S)Nc1ccc2c(c1)OCO2,n,10µM,x,x,x,n
O=C1CCC(c2ccccc2)=NN1c1nc2ccccc2s1,x,n[13.5 µM],n[10 µM],x,n,n
CCOC(=O)[C@]1(C(NC(=O)OC)c2cccc(C)c2)CCCC1=O (some centres undefined),x,n[13.5 µM],n[10 µM],x,x,x
N#C/C(=C\c1c(Oc2ccc(F)cc2)nc2ccccn2c1=O)c1nc2ccccc2s1,x,x,x,n,x,x
Cn1c(Sc2ccc(-c3cccnc3)n2C)ccc1-c1cccnc1,x,n[13.5 µM],n[10 µM],x,n,n
COc1ccccc1C(=O)NC1(C(F)(F)F)C(=O)Nc2c1c(=O)[nH]c(=O)n2-c1ccccc1 (centres undefined),x,x,x,n,x,x
Cn1cc(-c2nc3cncnc3n(Cc3ccc(F)cc3)c2=O)c2ccccc21,x,u,n,x,x,n
CN(C)c1ccc(-c2cc(Nc3ccc(F)cc3)ncn2)cc1,x,u,n,x,x,n
COc1ccc(N=C2C(=O)N3c4c(cccc42)C(C)=CC3(C)C)cc1,n,2µM,n[10 µM],n,n,n
CCOC(=O)N1CCN(C(=O)Nc2ccc3nc(C)sc3c2)CC1,n,u,n,n,n,n
NC(=O)C1CCN(C(=O)c2ccc3c(=O)n(Cc4ccco4)c(SCC(=O)c4ccc(F)cc4)nc3c2)CC1,n,u,x,x,x,n
CC1=C(/C=C/C(C)=C/C=C/C(C)=C/C(=O)Oc2c(C)c(C)c3c(c2C)CC[C@@](C)(CCC[C@H](C)CCC[C@H](C)CCCC(C)C)O3)C(C)(C)CCC1,n,x,n,x,x,x
Cc1cc(Cl)ccc1OCC(=O)n1cc(C(=O)c2cc(Cl)ccc2O)cn1,u,u,n,x,x,n
CN1CCN(c2ncncc2-c2cccnc2)CC1,x,u,n,x,x,n
Cc1ccc(S(=O)(=O)Nc2ccnc3ccccc23)cc1,u,n,n,n,n,n
C/C(=C\COc1cc(=O)[nH]c2ccccc12)CC[C@@H](O)C(C)(C)O,x,x,n,x,x,x
